The values below come from publication PMC11006913.

What all share (assay): PBM; 200 nM protein, PBS
Conditions in all cases: dsDNA, one strand shown

The target of assay [1] is HOXB4 (Homo sapiens, UniProt P17483 148-234).
Assay [2] deals with T1, VENTX (Homo sapiens, UniProt O95231 78-163, R121Q).
T1 sequence: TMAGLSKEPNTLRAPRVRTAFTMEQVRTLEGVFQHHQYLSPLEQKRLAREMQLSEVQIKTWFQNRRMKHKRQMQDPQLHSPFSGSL

A further assay has as its target ALX4 (Homo sapiens, UniProt Q9H161 200-286).
Assay [3] deals with T2, PAX4 (Homo sapiens, UniProt O43316 9-242, R200K).
T2 sequence: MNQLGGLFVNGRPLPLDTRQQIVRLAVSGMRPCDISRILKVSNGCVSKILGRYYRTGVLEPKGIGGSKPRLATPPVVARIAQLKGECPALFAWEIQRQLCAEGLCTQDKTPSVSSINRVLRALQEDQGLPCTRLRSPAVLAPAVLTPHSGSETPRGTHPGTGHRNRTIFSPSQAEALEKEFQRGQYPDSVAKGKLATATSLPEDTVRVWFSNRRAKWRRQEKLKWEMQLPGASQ

Assay [4] addresses PRRX1 (Homo sapiens, UniProt P54821 80-166, F113S).
The target of assay [5] is T3, VENTX (Homo sapiens, UniProt O95231 78-163, Y115F).
T3 sequence: T1 sequence with Y38F, Q44R

The target in assay [6] is T4, PAX4 (Homo sapiens, UniProt O43316 9-242).
T4 sequence: T2 sequence with K192R

Assay [7] concerns the target HOXA2 (Homo sapiens, UniProt O43364 129-215, R185T).
The target in assay [8] is HOXA4 (Homo sapiens, UniProt Q00056 201-287, R217L).
In assay [9] the target is HOXB4 (Homo sapiens, UniProt P17483 148-234, V174I).
Assay [10] concerns the target T5, PAX4 (Homo sapiens, UniProt O43316 9-242, R200Q).
T5 sequence: T2 sequence with K192Q

In assay [11] the target is HOXA2 (Homo sapiens, UniProt O43364 129-215, R185K).
The target in assay [12] is T6, PAX4 (Homo sapiens, UniProt O43316 9-242, F177V).
T6 sequence: T2 sequence with F169V, K192R

The target in assay [13] is MSX2 (Homo sapiens, UniProt P35548 130-214).
The target in assay [14] is T7, PAX4 (Homo sapiens, UniProt O43316 9-242, F177Y).
T7 sequence: T2 sequence with F169Y, K192R

For assay [15], the target named is MSX2 (Homo sapiens, UniProt P35548 130-214, F161Y).
For assay [16], the target named is VAX1 (Homo sapiens, UniProt Q5SQQ9 86-172, T142I).
Assay [17] addresses HOXA4 (Homo sapiens, UniProt Q00056 201-287, W262F).
Assay [18] has as its target PRRX1 (Homo sapiens, UniProt P54821 80-166).
Assay [19] has as its target VAX1 (Homo sapiens, UniProt Q5SQQ9 86-172, K157R).

Where a chain is given by its changes, count along the chain named.

Chain of PRRX1 (Homo sapiens, UniProt P54821 80-166, F113S) (P54821 80-166 F113S): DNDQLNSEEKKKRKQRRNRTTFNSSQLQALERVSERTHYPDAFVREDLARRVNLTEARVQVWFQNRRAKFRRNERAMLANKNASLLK
Chain of HOXB4 (Homo sapiens, UniProt P17483 148-234, V174I) (P17483 148-234 V174I): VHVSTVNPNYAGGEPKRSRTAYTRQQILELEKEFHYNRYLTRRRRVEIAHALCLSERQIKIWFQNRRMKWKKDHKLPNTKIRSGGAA
Chain of HOXA2 (Homo sapiens, UniProt O43364 129-215, R185K) (O43364 129-215 R185K): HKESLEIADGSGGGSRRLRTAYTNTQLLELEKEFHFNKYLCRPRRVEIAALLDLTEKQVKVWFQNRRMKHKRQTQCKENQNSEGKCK
Chain of VAX1 (Homo sapiens, UniProt Q5SQQ9 86-172, K157R) (Q5SQQ9 86-172 K157R): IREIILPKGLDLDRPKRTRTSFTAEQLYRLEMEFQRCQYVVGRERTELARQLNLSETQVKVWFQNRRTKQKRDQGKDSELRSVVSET
Chain of HOXA4 (Homo sapiens, UniProt Q00056 201-287, R217L) (Q00056 201-287 R217L): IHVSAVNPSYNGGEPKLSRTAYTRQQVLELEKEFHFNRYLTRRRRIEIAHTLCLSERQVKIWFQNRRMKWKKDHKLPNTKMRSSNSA
Chain of HOXA4 (Homo sapiens, UniProt Q00056 201-287, W262F) (Q00056 201-287 W262F): as the sequence (Q00056 201-287 R217L) above, with L17R, W62F counted along it
Chain of HOXB4 (Homo sapiens, UniProt P17483 148-234) (P17483 148-234): as the sequence (P17483 148-234 V174I) above, with I27V counted along it
Chain of ALX4 (Q9H161 200-286): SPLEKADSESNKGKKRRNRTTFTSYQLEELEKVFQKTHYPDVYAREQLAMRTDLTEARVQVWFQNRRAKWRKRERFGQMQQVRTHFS
Chain of HOXA2 (Homo sapiens, UniProt O43364 129-215, R185T) (O43364 129-215 R185T): as the sequence (O43364 129-215 R185K) above, with K57T counted along it
Chain of PRRX1 (Homo sapiens, UniProt P54821 80-166) (P54821 80-166): as the sequence (P54821 80-166 F113S) above, with S34F counted along it
Chain of VAX1 (Homo sapiens, UniProt Q5SQQ9 86-172, T142I) (Q5SQQ9 86-172 T142I): as the sequence (Q5SQQ9 86-172 K157R) above, with T57I, R72K counted along it
Chain of MSX2 (Homo sapiens, UniProt P35548 130-214) (P35548 130-214): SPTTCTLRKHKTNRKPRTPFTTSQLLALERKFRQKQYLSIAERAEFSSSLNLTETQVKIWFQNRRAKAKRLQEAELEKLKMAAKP
Chain of MSX2 (Homo sapiens, UniProt P35548 130-214, F161Y) (P35548 130-214 F161Y): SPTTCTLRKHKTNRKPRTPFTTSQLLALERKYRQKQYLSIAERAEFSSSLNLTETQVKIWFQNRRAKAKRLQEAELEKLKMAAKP

CCAATTAA: the binding signal was 13 upbm affinity estimate (log intensity, higher = more binding, comparable within an allelic series) in the assay with HOXB4 [1]; 12.2 upbm affinity estimate (log intensity, higher = more binding, comparable within an allelic series) in the assay with VENTX [2]; 14.3 upbm affinity estimate (log intensity, higher = more binding, comparable within an allelic series) with ALX4; 11.8 upbm affinity estimate (log intensity, higher = more binding, comparable within an allelic series) in the assay with PAX4 [3]; 11.6 upbm affinity estimate (log intensity, higher = more binding, comparable within an allelic series) with PRRX1 [4]; 11.8 upbm affinity estimate (log intensity, higher = more binding, comparable within an allelic series) with VENTX [5]. Also, the binding signal is 12.3 upbm affinity estimate (log intensity, higher = more binding, comparable within an allelic series) with PAX4 [6]; 12.9 upbm affinity estimate (log intensity, higher = more binding, comparable within an allelic series) with HOXA2 [7]; 12 upbm affinity estimate (log intensity, higher = more binding, comparable within an allelic series) in the assay with HOXA4 [8]; 13.7 upbm affinity estimate (log intensity, higher = more binding, comparable within an allelic series) with HOXB4 [9]; 12.4 upbm affinity estimate (log intensity, higher = more binding, comparable within an allelic series) with PAX4 [10]; 13.1 upbm affinity estimate (log intensity, higher = more binding, comparable within an allelic series) in the assay with HOXA2 [11]. Further, the binding signal with PAX4 [12] is 10.6 upbm affinity estimate (log intensity, higher = more binding, comparable within an allelic series); with MSX2 [13], 14.2 upbm affinity estimate (log intensity, higher = more binding, comparable within an allelic series); with PAX4 [14], 11.1 upbm affinity estimate (log intensity, higher = more binding, comparable within an allelic series); with MSX2 [15] it was 13.8 upbm affinity estimate (log intensity, higher = more binding, comparable within an allelic series); in the assay with VAX1 [16], 12.7 upbm affinity estimate (log intensity, higher = more binding, comparable within an allelic series); with HOXA4 [17] it was 11.3 upbm affinity estimate (log intensity, higher = more binding, comparable within an allelic series). Also, the binding signal with PRRX1 [18] was 13.6 upbm affinity estimate (log intensity, higher = more binding, comparable within an allelic series); in the assay with VAX1 [19], 13 upbm affinity estimate (log intensity, higher = more binding, comparable within an allelic series).

As to ACAATTAA, the binding signal is 13 upbm affinity estimate (log intensity, higher = more binding, comparable within an allelic series) with HOXB4 [1]; 11.7 upbm affinity estimate (log intensity, higher = more binding, comparable within an allelic series) with VENTX [2]; 13.7 upbm affinity estimate (log intensity, higher = more binding, comparable within an allelic series) in the assay with ALX4; 11.2 upbm affinity estimate (log intensity, higher = more binding, comparable within an allelic series) in the assay with PRRX1 [4]; 11.5 upbm affinity estimate (log intensity, higher = more binding, comparable within an allelic series) with VENTX [5]; 12.6 upbm affinity estimate (log intensity, higher = more binding, comparable within an allelic series) with HOXA2 [7]. The binding signal with HOXA4 [8] was 12 upbm affinity estimate (log intensity, higher = more binding, comparable within an allelic series); with HOXB4 [9], 13.7 upbm affinity estimate (log intensity, higher = more binding, comparable within an allelic series); with PAX4 [10], 11.8 upbm affinity estimate (log intensity, higher = more binding, comparable within an allelic series); with HOXA2 [11] it was 13.1 upbm affinity estimate (log intensity, higher = more binding, comparable within an allelic series); with MSX2 [13], 13.7 upbm affinity estimate (log intensity, higher = more binding, comparable within an allelic series); with MSX2 [15] it was 13.4 upbm affinity estimate (log intensity, higher = more binding, comparable within an allelic series). Besides, the binding signal in the assay with VAX1 [16] was 12.5 upbm affinity estimate (log intensity, higher = more binding, comparable within an allelic series); with HOXA4 [17], 11.5 upbm affinity estimate (log intensity, higher = more binding, comparable within an allelic series); in the assay with PRRX1 [18] it was 13.3 upbm affinity estimate (log intensity, higher = more binding, comparable within an allelic series); with VAX1 [19] it was 12.3 upbm affinity estimate (log intensity, higher = more binding, comparable within an allelic series).

For TATTAGAA, the binding signal was 10.9 upbm affinity estimate (log intensity, higher = more binding, comparable within an allelic series) with HOXB4 [1]; 11 upbm affinity estimate (log intensity, higher = more binding, comparable within an allelic series) with PAX4 [3]; 11.3 upbm affinity estimate (log intensity, higher = more binding, comparable within an allelic series) with PAX4 [6]; 11 upbm affinity estimate (log intensity, higher = more binding, comparable within an allelic series) with HOXB4 [9]; 11 upbm affinity estimate (log intensity, higher = more binding, comparable within an allelic series) with PAX4 [10]; 10.3 upbm affinity estimate (log intensity, higher = more binding, comparable within an allelic series) with PAX4 [12].

For CAATTAAG, the binding signal is 13 upbm affinity estimate (log intensity, higher = more binding, comparable within an allelic series) in the assay with HOXB4 [1]; 12 upbm affinity estimate (log intensity, higher = more binding, comparable within an allelic series) in the assay with VENTX [2]; 13.9 upbm affinity estimate (log intensity, higher = more binding, comparable within an allelic series) with ALX4; 11.3 upbm affinity estimate (log intensity, higher = more binding, comparable within an allelic series) with PRRX1 [4]; 11.6 upbm affinity estimate (log intensity, higher = more binding, comparable within an allelic series) with VENTX [5]; 12.9 upbm affinity estimate (log intensity, higher = more binding, comparable within an allelic series) in the assay with HOXA2 [7]. In addition, the binding signal was 12.1 upbm affinity estimate (log intensity, higher = more binding, comparable within an allelic series) with HOXA4 [8]; 13.7 upbm affinity estimate (log intensity, higher = more binding, comparable within an allelic series) with HOXB4 [9]; 11.9 upbm affinity estimate (log intensity, higher = more binding, comparable within an allelic series) in the assay with PAX4 [10]; 13 upbm affinity estimate (log intensity, higher = more binding, comparable within an allelic series) in the assay with HOXA2 [11]; 13.9 upbm affinity estimate (log intensity, higher = more binding, comparable within an allelic series) with MSX2 [13]; 13.4 upbm affinity estimate (log intensity, higher = more binding, comparable within an allelic series) with MSX2 [15]. The binding signal is 12.8 upbm affinity estimate (log intensity, higher = more binding, comparable within an allelic series) with VAX1 [16]; 11.7 upbm affinity estimate (log intensity, higher = more binding, comparable within an allelic series) in the assay with HOXA4 [17]; 13.3 upbm affinity estimate (log intensity, higher = more binding, comparable within an allelic series) in the assay with PRRX1 [18]; 12.5 upbm affinity estimate (log intensity, higher = more binding, comparable within an allelic series) in the assay with VAX1 [19].

With GTAATTGA, the binding signal in the assay with HOXB4 [1] is 13.1 upbm affinity estimate (log intensity, higher = more binding, comparable within an allelic series); with ALX4, 13.8 upbm affinity estimate (log intensity, higher = more binding, comparable within an allelic series); with PRRX1 [4] it was 11 upbm affinity estimate (log intensity, higher = more binding, comparable within an allelic series); with HOXA2 [7], 12.5 upbm affinity estimate (log intensity, higher = more binding, comparable within an allelic series); with HOXA4 [8], 12 upbm affinity estimate (log intensity, higher = more binding, comparable within an allelic series); with HOXB4 [9], 13.8 upbm affinity estimate (log intensity, higher = more binding, comparable within an allelic series). The binding signal was 12.9 upbm affinity estimate (log intensity, higher = more binding, comparable within an allelic series) with HOXA2 [11]; 13.7 upbm affinity estimate (log intensity, higher = more binding, comparable within an allelic series) with MSX2 [13]; 13.4 upbm affinity estimate (log intensity, higher = more binding, comparable within an allelic series) in the assay with MSX2 [15]; 12.4 upbm affinity estimate (log intensity, higher = more binding, comparable within an allelic series) in the assay with VAX1 [16]; 11.2 upbm affinity estimate (log intensity, higher = more binding, comparable within an allelic series) with HOXA4 [17]; 13.3 upbm affinity estimate (log intensity, higher = more binding, comparable within an allelic series) with PRRX1 [18]. Also, the binding signal in the assay with VAX1 [19] was 12.6 upbm affinity estimate (log intensity, higher = more binding, comparable within an allelic series).

On to GGCAATTA, for which the binding signal with HOXB4 [1] is 13.1 upbm affinity estimate (log intensity, higher = more binding, comparable within an allelic series); in the assay with VENTX [2] it was 11.9 upbm affinity estimate (log intensity, higher = more binding, comparable within an allelic series); in the assay with ALX4 it was 13.6 upbm affinity estimate (log intensity, higher = more binding, comparable within an allelic series); with VENTX [5] it was 11.8 upbm affinity estimate (log intensity, higher = more binding, comparable within an allelic series); with HOXA2 [7], 13 upbm affinity estimate (log intensity, higher = more binding, comparable within an allelic series); in the assay with HOXA4 [8], 12.1 upbm affinity estimate (log intensity, higher = more binding, comparable within an allelic series). Further, the binding signal with HOXB4 [9] is 13.6 upbm affinity estimate (log intensity, higher = more binding, comparable within an allelic series); with HOXA2 [11] it was 13.3 upbm affinity estimate (log intensity, higher = more binding, comparable within an allelic series); in the assay with MSX2 [13], 13.9 upbm affinity estimate (log intensity, higher = more binding, comparable within an allelic series); in the assay with MSX2 [15] it was 13.6 upbm affinity estimate (log intensity, higher = more binding, comparable within an allelic series); in the assay with VAX1 [16] it was 13 upbm affinity estimate (log intensity, higher = more binding, comparable within an allelic series); with HOXA4 [17] it was 11.4 upbm affinity estimate (log intensity, higher = more binding, comparable within an allelic series). Also, the binding signal with VAX1 [19] was 12.8 upbm affinity estimate (log intensity, higher = more binding, comparable within an allelic series).
